# In the supplement of paper PMC8728848:
# The full list was thinned out, with the strongest signals kept by preference.
# Tests used:
# Experiment in all cases: glycan array binding signal (z-score within array); higher = stronger binding
# Details in all cases: glycan notation: IUPAC condensed, linker removed
# Fuc(a1-2)Gal = target: Fuc(a1-2)Gal
# How it was run: (§1)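 Glycan array data came from 3228 arrays in the Consortium for Functional Glycomics database, and only arrays with an available protein sequence were kept. Glycan names were put into IUPAC-condensed notation, and columns mapping to the same glycan were averaged. The binding signal is a within-array Z-score, averaged across arrays of one protein sequence run at different concentrations or buffers and across linkers. A negative Z-score can be read as non-binding.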
# [1] = target: Fuc(a1-2)Gal(b1-4)GlcNAc(b1-2)Man(a1-3)[Fuc(a1-2)Gal(b1-4)GlcNAc(b1-2)Man(a1-6)]Man(b1-4)GlcNAc(b1-4)GlcNAc
# How it was run: as §1
# [2] = target: Fuc(a1-2)Gal(b1-4)GlcNAc6S
# How it was run: as §1
# [3] = target: Fuc(a1-2)[GalNAc(a1-3)]Gal
# How it was run: as §1
# [4] = target: Fuc(a1-2)[GalNAc(a1-3)]Gal(b1-3)GalNAc(b1-3)Gal(a1-4)Gal(b1-4)Glc
# How it was run: as §1
# [5] = target: Fuc(a1-2)[GalNAc(a1-3)]Gal(b1-4)GlcNAc(b1-2)Man(a1-3)[Fuc(a1-2)[GalNAc(a1-3)]Gal(b1-4)GlcNAc(b1-2)Man(a1-6)]Man(b1-4)GlcNAc(b1-4)GlcNAc
# How it was run: as §1
# [6] = target: Fuc(a1-3)[Gal(b1-4)]GlcNAc(b1-3)GalNAc
# How it was run: as §1
# [7] = target: Fuc(a1-3)[Gal(b1-4)]GlcNAc(b1-4)Gal(b1-4)[Fuc(a1-3)]GlcNAc(b1-4)Gal(b1-4)[Fuc(a1-3)]GlcNAc
# How it was run: as §1
# [8] = target: Fuc(a1-3)[GalNAc(b1-4)]GlcNAc
# How it was run: as §1
# [9] = target: Fuc(a1-3)[GalNAc(b1-4)]GlcNAc6S
# How it was run: as §1
# [10] = target: Gal(a1-4)Gal(b1-4)GlcNAc(b1-3)Gal(b1-4)Glc
# How it was run: as §1
# [11] = target: Gal(b1-4)GlcNAc(b1-2)Man(a1-6)[Man(a1-3)]Man(b1-4)GlcNAc(b1-4)GlcNAc
# How it was run: as §1
# [12] = target: Gal(b1-4)GlcNAc(b1-3)[Gal(b1-4)GlcNAc(b1-6)]GalNAc
# How it was run: as §1
# [13] = target: Gal(b1-4)GlcNAc(b1-6)Gal(b1-4)GlcNAc(b1-6)GalNAc
# How it was run: as §1
# GalNAc4S6S(b1-4)GlcNAc = target: GalNAc4S6S(b1-4)GlcNAc
# How it was run: as §1
# GalNAc6S(b1-4)GlcNAc = target: GalNAc6S(b1-4)GlcNAc
# How it was run: as §1
# [14] = target: GlcNAc(a1-3)Gal(b1-4)GlcNAc
# How it was run: as §1
# [15] = target: GlcNAc(a1-6)Gal(b1-4)GlcNAc
# How it was run: as §1
# [16] = target: GlcNAc(b1-2)Man(a1-3)[GlcNAc(b1-2)Man(a1-6)]Man(b1-4)GlcNAc(b1-4)[Fuc(a1-6)]GlcNAc
# How it was run: as §1
# [17] = target: GlcNAc(b1-3)Gal(b1-4)GlcNAc(b1-2)Man(a1-3)[GlcNAc(b1-3)Gal(b1-4)GlcNAc(b1-2)Man(a1-6)]Man(b1-4)GlcNAc(b1-4)[Fuc(a1-6)]GlcNAc
# How it was run: as §1
# [18] = target: GlcNAc(b1-3)Gal(b1-4)GlcNAc(b1-3)Gal(b1-4)GlcNAc(b1-3)Gal(b1-4)GlcNAc(b1-3)Gal(b1-4)GlcNAc(b1-2)[GlcNAc(b1-3)Gal(b1-4)GlcNAc(b1-3)Gal(b1-4)GlcNAc(b1-3)Gal(b1-4)GlcNAc(b1-3)Gal(b1-4)GlcNAc(b1-6)]Man(a1-6)[GlcNAc(b1-3)Gal(b1-4)GlcNAc(b1-3)Gal(b1-4)GlcNAc(b1-3)Gal(b1-4)GlcNAc(b1-3)Gal(b1-4)GlcNAc(b1-2)Man(a1-3)]Man(b1-4)GlcNAc(b1-4)[Fuc(a1-6)]GlcNAc
# How it was run: as §1
# [19] = target: GlcNAc(b1-3)Gal(b1-4)GlcNAc(b1-6)[GlcNAc(b1-3)]Gal(b1-4)GlcNAc
# How it was run: as §1
# [20] = target: GlcNAc(b1-3)[GlcNAc(b1-6)]GlcNAc(b1-4)GlcNAc
# How it was run: as §1
# GlcNAc(b1-4)GlcNAc = target: GlcNAc(b1-4)GlcNAc
# How it was run: as §1
# [21] = target: Man(a1-2)Man(a1-3)[Man(a1-6)]Man(a1-6)[Man(a1-2)Man(a1-3)]Man(b1-4)GlcNAc(b1-4)GlcNAc
# How it was run: as §1
# [22] = target: Man(a1-2)Man(a1-6)[Man(a1-3)]Man(a1-6)[Man(a1-2)Man(a1-2)Man(a1-3)]Man
# How it was run: as §1
# [23] = target: Man(a1-2)Man(a1-6)[Man(a1-3)]Man(a1-6)[Man(a1-2)Man(a1-2)Man(a1-3)]Man(b1-4)GlcNAc(b1-4)GlcNAc
# How it was run: as §1
# Man(a1-3)[Man(a1-6)]Man = target: Man(a1-3)[Man(a1-6)]Man
# How it was run: as §1
# [24] = target: Man(a1-3)[Man(a1-6)]Man(a1-6)[Man(a1-2)Man(a1-3)]Man(b1-4)GlcNAc(b1-4)GlcNAc
# How it was run: as §1
# [25] = target: Man(a1-3)[Man(a1-6)]Man(a1-6)[Man(a1-3)]Man
# How it was run: as §1
binder,measurement,setting,value
HHA (Hippeastrum hybrid) (protein) MQQDCNLVLYDVDKPIWASNTGGLARDCHLNMQSDGNLVVYAPRNQVIWASNTQGENGNYVCILQKDRNVVIYGTARWATGTNIHGAGIVGVPGSAPQNTTAEMIKLVRKYLITK,glycan array binding signal (z-score),Fuc(a1-2)Gal,-0.215
same,glycan array binding signal (z-score),[1],0.036
same,glycan array binding signal (z-score),[2],-0.207
same,glycan array binding signal (z-score),[3],-0.21
same,glycan array binding signal (z-score),[4],-0.213
same,glycan array binding signal (z-score),[5],-0.159
same,glycan array binding signal (z-score),[6],-0.17
same,glycan array binding signal (z-score),[7],-0.255
same,glycan array binding signal (z-score),[8],-0.196
same,glycan array binding signal (z-score),[9],-0.214
same,glycan array binding signal (z-score),[10],-0.203
same,glycan array binding signal (z-score),[11],3.97
same,glycan array binding signal (z-score),[12],-0.247
same,glycan array binding signal (z-score),[13],-0.191
same,glycan array binding signal (z-score),GalNAc4S6S(b1-4)GlcNAc,-0.218
same,glycan array binding signal (z-score),GalNAc6S(b1-4)GlcNAc,-0.209
same,glycan array binding signal (z-score),[14],-0.2
same,glycan array binding signal (z-score),[15],-0.203
same,glycan array binding signal (z-score),[16],-0.168
same,glycan array binding signal (z-score),[17],-0.147
same,glycan array binding signal (z-score),[18],-0.124
same,glycan array binding signal (z-score),[19],-0.185
same,glycan array binding signal (z-score),[20],-0.264
same,glycan array binding signal (z-score),GlcNAc(b1-4)GlcNAc,-0.211
same,glycan array binding signal (z-score),[21],3.35
same,glycan array binding signal (z-score),[22],2.72
same,glycan array binding signal (z-score),[23],3.81
same,glycan array binding signal (z-score),Man(a1-3)[Man(a1-6)]Man,5.62
same,glycan array binding signal (z-score),[24],5.57
same,glycan array binding signal (z-score),[25],5.35
